Compound activity deposited in PubChem by National Center for Advancing Translational Sciences (NCATS).
In the library only some 2.2% were active in any assay of this set; here they are far more common.
Vaccinia Venus: inhibitors of vaccinia virus (Venus reporter) | Potency, µM (titrated, usually from 36.5 µM), hits mostly inhibitors | Vaccinia virus Venus reporter expression, fluorescence | 0.46% of 330,000 active; calls by dose curve; tested in A549 cells; further: nearly all actives have a fitted effect of over 30% in size
Vaccinia mCherry: inhibitors of vaccinia virus infection (mCherry reporter signal) | Vaccinia virus mCherry reporter infection, fluorescence | Potency, µM (titrated, usually from 36.5 µM), most hits filed as inhibitors | 0.63% of 310,000 active | AID 720579; calls by dose curve; tested in A549 cells; further: nearly all actives have a fitted effect of over 35% in size
FMDV inh: foot and mouth disease virus antiviral activity | FMDV antiviral cell-based qHTS | Potency, µM (titrated, usually from 57.9 µM), actives largely listed as inhibitors | 1.2% of 410,000 active; calls by dose curve; tested in HEK293T cells; further: read-out not given here; nearly all actives have a fitted effect of over 45% in size
FBPA Giardia inh: inhibitors of Giardia lamblia fructose-1,6-bisphosphate aldolase. purified Giardia FBPA. Potency, µM (doses to about 59.6 µM), usual class: inhibitors. 0.71% of 290,000 active. AID 2451; active means well fitted inhibition curve with a large enough effect; inconclusive means small, poorly fitted or top-dose-only effect, or effect the other way; further: nearly all actives have a fitted effect of over 55% in size
Target sequence (A8B2U2 whole entry, looked up): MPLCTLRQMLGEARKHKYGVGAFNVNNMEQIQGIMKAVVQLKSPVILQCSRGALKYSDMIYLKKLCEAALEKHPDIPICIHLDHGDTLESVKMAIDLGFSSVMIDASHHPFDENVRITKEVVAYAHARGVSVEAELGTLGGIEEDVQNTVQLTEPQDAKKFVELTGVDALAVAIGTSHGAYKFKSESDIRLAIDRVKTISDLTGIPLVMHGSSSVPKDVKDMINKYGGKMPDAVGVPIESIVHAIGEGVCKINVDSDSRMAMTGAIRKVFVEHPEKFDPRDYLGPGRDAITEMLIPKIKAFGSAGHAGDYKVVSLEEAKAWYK
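Giardia FBPA (40 nM reagent) was preincubated 10 min at RT with compound (up to 57.5 uM final), then substrate plus GAPDH/TPI/NAD/arsenate coupling system with diaphorase/resazurin was added; resorufin fluorescence (525/598 nm) was read after 20 min.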
A number is an active result; n = inactive; u = inconclusive; x = not tested or not shown; ! = a repeat was not active.

SMILES	Vaccinia Venus	Vaccinia mCherry	FMDV inh	FBPA Giardia inh
CC(C)c1cccc(-c2ccc3c(c2)S(=O)(=O)c2cccc(C(=O)NCc4ccccc4Cl)c2C3=O)c1	13µM	u	n	x
C=C1C=C(C(F)F)n2ncc(C(=O)Nc3ccc(Br)cc3C(F)(F)F)c2N1	n	n	x	x
Cc1[nH]n2c(=O)cc(-c3ccc([N+](=O)[O-])cc3)nc2c1-c1ccccc1	n	n	n	x
Cc1nnc(SCC(=O)N2c3ccccc3C(C)(c3ccccc3)CC2(C)C)s1 (stereo not drawn)	u	u	40µM	n
CCN1CCN(C(=O)c2cc(-c3ccc(Cl)s3)nc3ccccc23)CC1	x	x	n	n
CC(C)(C)c1ccc(C(=O)O/N=C(\N)c2ccccc2)cc1	n	n	0.71µM	n
CCN(CC)S(=O)(=O)c1ccc(-c2nnc(SCC(=O)N3CCOCC3)o2)cc1	3.55µM	2.51µM	x	n
CN(C)CCCn1cnc2c(c1=N)C(c1ccccc1)c1ccc3ccccc3c1O2 (stereo not drawn)	18µM	u	u	n
O=C(NNc1ccccc1C(F)(F)F)c1sccc1Cl	n	n	x	x
CC1CCN(c2nc3c(c(=O)n(C)c(=O)n3C)n2Cc2ccccc2)CC1	n	20µM	x	n
O=C(NCc1nnc2n1CCN(Cc1cccc(C(F)(F)F)c1)CC2)c1ccncc1	n	n	n	x
O=C1C(Cl)=C(N2CCC(C(=O)O)CC2)C(=O)c2ccccc21	x	x	35µM	u
CCN1CCC(N2CCN(c3ccc(Cl)cc3)CC2)CC1	x	x	n	n
CC(C)(C)c1ccc(C(=O)Nc2ccc3nc(SCC(=O)N4CCCC4)sc3c2)cc1	u	u	10µM	x
CC(=O)Nc1cc(C(=O)N2CCCC(C)C2)cc2ncn(CCc3ccccn3)c12 (stereo not drawn)	n	n	n	x
NC(=O)C1CCN(C2=C(NS(=O)(=O)c3ccccc3)C(=O)c3ccccc3C2=O)CC1	n	n	u	u
O=C(CCCc1c[nH]c2ccccc12)N1CCOCC1	n	n	n	n
C=C1C(=O)O[C@@H]2[C@H]3O[C@]3(C)CC/C=C(\C)CC[C@@H]12	n	n	32µM!	x
CCn1c(SCC(=O)c2ccccc2)nnc1-c1cnccn1	x	x	n	u
Cc1ccc(C)c(CN2C[C@H](Sc3ccccn3)C[C@H]2C(=O)Nc2ccc3sc(C)nc3c2)c1	n	n	n	x
COCCn1c(=O)c(-c2cn(C)c3ccccc23)nc2cnc(Oc3cccc(Cl)c3)nc21	x	x	n	n
Cc1c(C(=O)NCC(C)C)sc2ncnc(NCC3CCCO3)c12 (stereo not drawn)	n	n	n	x
Cc1ccc(S(=O)(=O)CCC(=O)Nc2nnc(-c3ccco3)o2)cc1	u	u	n	x
Oc1c(C(Nc2cccnc2)c2ccc(C(F)(F)F)cc2)ccc2cccnc12 (stereo not drawn)	u	8.91µM	x	x
O=S(=O)(c1ccc2c(c1)OCCO2)N1CCN(c2ncnc3sccc23)CC1	n	u	u	n
SMILES	Vaccinia Venus	Vaccinia mCherry	FMDV inh	FBPA Giardia inh
COc1ccc(-c2cc3nc(CCl)[nH]c(=O)c3s2)cc1	n	n	14.1µM	n
COc1cc(CNCc2cc3cc(C)ccc3nc2-c2ccc(F)cc2)cc(OC)c1OC	n	n	n	x
O=C(NC(=S)Nc1cnc2ccccc2c1)c1ccccc1	x	x	n	u
Cc1[nH]c2ccccc2c1C(=O)C(C)Sc1nc2ccccc2c(=O)n1Cc1cccnc1 (stereo not drawn)	n	n	x	x
COc1ccc(/C=C/C(=O)CC(O)(c2ccccc2)C(F)(F)F)cc1 (stereo not drawn)	n	n	35.5µM	n
C=CCn1c(O)c(CN2CCOCC2)c(C)c(C#N)c1=O	n	x	n	14µM
COc1cc(=O)n2c(c1C(=O)NCc1ccco1)CCN(Cc1ccc3nsnc3c1)CC2	n	n	n	x
CC[C@H]1OC(=O)[C@H](C)C(=O)[C@H](C)[C@@H](O[C@@H]2O[C@H](C)C[C@H](N(C)C)[C@H]2O)[C@](C)(OC)C[C@@H](C)C(=O)[C@H](C)[C@H]2N(CCCCn3cnc(-c4cccnc4)c3)C(=O)O[C@]12C	n	n	n	x
CC(=O)c1cccc(NC(=O)COc2nsnc2N2CCOCC2)c1	n	n	u	n
COc1ccc(CNc2ccccc2C(=O)NCc2ccccc2)cc1COc1ccc(NC(C)=O)cc1	n	n	x	x
COc1ccc(-c2ccc3c(c2)S(=O)(=O)c2cccc(C(=O)NCCOc4ccccc4Cl)c2C3=O)cc1OC	7.9µM	u	n	x
COc1ccc(-c2csc(-c3ccc(O)cc3)n2)cc1	u	3.55µM	n	n
O=C1C=C(Nc2cccc3cccnc23)c2ccccc2C1=O	n	u	28.2µM	1.58µM
Cc1cccc(C)c1-n1nnnc1C(c1cc2ccccc2o1)N1CCC(n2c(=O)[nH]c3ccccc32)CC1 (stereo not drawn)	u	u	10µM	x
O=C(CSc1nc2ccccc2[nH]1)NC1CCCc2ccccc21 (stereo not drawn)	n	n	n	u
Cc1cc(Nc2ccccc2)nc(NCc2ccccc2)n1	u	n	n	n
O=C(CSc1nnc(-c2cccs2)o1)c1cccs1	u	u	x	n
Cc1cc(=O)n(-c2ccccc2)n1C	u	5µM!	n	n
COc1cc(-c2nnc3sc(C4CCCCC4)nn23)cc(OC)c1OC	5.62µM	u	u	n
CN(C)CCOc1ccc(-c2c(-c3ccccc3)sc3ccccc23)cc1	12.6µM	u	u	x
COc1cccc(CNC(=O)c2c(OC)cc(=O)n3c2CCN(C(=O)c2ccc(C)nc2)CC3)c1	n	n	n	x
CCCCC[C@H](O)/C=C/[C@H]1OC(=O)C[C@H](O)[C@@H]1C/C=C\CCCC(=O)O	x	x	x	n
CC(C)C[C@@H]1CN(CCCC[C@H]2CNC(=O)C(=O)N2CCC2CCCCC2)C(=O)C(=O)N1CC1CCCCC1	n	n	n	x
CSc1ncc(Cl)c(C(=O)Nc2nnc(SC/C=C/c3ccccc3)s2)n1	n	n	n	u
COc1ccc(C(=O)NC(=S)N2CCC(C)CC2)cc1Br	n	u	n	x
SMILES	Vaccinia Venus	Vaccinia mCherry	FMDV inh	FBPA Giardia inh
Cc1ccc(CNC(=O)c2cc3c(C)nc4ccccc4c3o2)cc1	n	n	12.6µM	n
C#CCOCCOCCOCCNc1nc(N2CCN(C(=O)CCCCCCCCCCNC(=O)[C@@H](CCC(=O)O)n3cc(CCCCCN)nn3)CC2)nc(N2CCN(C(=O)CCCCCCCCCCNC(=O)[C@H]([C@@H](C)CC)n3cc(CCCCCN)nn3)CC2)n1	u	n	n	x
O=C(/C=C/Nc1ccc(F)c(F)c1)c1cccs1	n	n	n	n
CC(C)(C)N(NC(=O)Nc1ccc(F)cc1)C(=O)c1ccccc1	n	n	n	n
CCN(CC)S(=O)(=O)c1ccc(-c2nnc(SCc3nnc(-c4ccc(C)cc4)o3)o2)cc1	u	0.0011µM	n	n
CCN(CC)S(=O)(=O)c1ccc(-c2nnc(SCc3nnc(-c4ccc(C)cc4)o3)n2CC)cc1	x	x	n	n
CCc1nc(NCc2ccccn2)c2oc3ccccc3c2n1	u	x	15.8µM	n
COC(=O)c1cc(=O)n(Cc2ccc(OC)c(OC)c2)c(=Nc2ccc(F)cc2)s1	n	n	12.6µM	n
Cc1ccccc1C(=O)N1CCN(c2ccc(NC(=O)c3ccc4c(c3)OCCO4)cc2)CC1	n	u	7.08µM	n
Cc1ccc(C)c(/C=C/C(=O)c2ccccc(=O)c2O)c1	u	14µM	u	u
CC(C)CCn1c(NCCc2ccccc2)nc2c1c(=O)n(C)c(=O)n2C	u	u	20µM	n
